We go through 11 compounds from PubChem BioAssay (Tox21).

Records with an inconclusive call do not appear. Calls of active or inactive are those of the source. Unless noted, the call rests on the fitted dose curve; in most records, active means well fitted curve in the direction sought with a large enough effect in the repeat runs; inconclusive means weak or mixed curves; inactive means no such curve, though single readings can be large; an effect the other way counts as inactive or inconclusive.

Assay [1] concerns the target Peroxisome proliferator-activated receptor delta (Homo sapiens) (UniProt Q03181). Put plainly: qHTS assay to identify small molecule agonists of the peroxisome proliferator-activated receptor delta (PPARd) signaling pathway (AID 743212; calls by dose curve). In a few lines:
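GeneBLAzer PPARd UAS-bla HEK293H cells (beta-lactamase reporter under UAS control), plated and rested 5 h at 37 C, then exposed to compounds in DMSO at 37 C; LiveBLAzer B/G FRET substrate added, 2 h room temperature, fluorescence read.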
A general note: In qHTS, concentration-response curves come from the screen itself.

The target is the same in assay [2]. The assay is described as follows: qHTS assay to identify small molecule antagonists of the peroxisome proliferator-activated receptor delta (PPARd) signaling pathway (AID 743215; active means well fitted inhibition curve with a large enough effect in the signal ratio in the repeat runs, not every such curve was filed as active; the % refers to the signal ratio;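 further: cells stimulated with agonist L165041 at 300 nM final during compound exposure; series mostly up to about 62 µM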). In a few lines:
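Read-out is beta-lactamase FRET fluorescence, measured 2 h after substrate addition at room temperature. Beforehand, UAS-bla HEK293H cells carrying the PPARd reporter were exposed to compounds with L165041 at 300 nM final for 17 h at 37 C.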

Assay [3] is described as follows: qHTS assay to identify small molecule agonists of the farnesoid-X-receptor (FXR) signaling pathway - cell viability counter screen (AID 743218). Further: nearly all actives have a fitted effect of over 45% in size. Further: potency means the concentration at half of the fitted maximal effect. The method, boiled down:
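HEK 293T FXR-bla cells; 5 h pre-incubation, 16 h compound exposure at 37 C; LiveBLAzer substrate 2 h RT, then CellTiter-Glo 30 min RT, luminescence.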

The nature of assay [4]: qHTS assay to identify small molecule antagonists of the farnesoid-X-receptor (FXR) signaling pathway - cell viability counter screen (AID 743221; active means well fitted cell-killing curve with a large enough effect in the repeat runs, not every such curve was filed as active; further: nearly all actives have a fitted effect of over 50% in size; further: potency means the concentration at half of the fitted maximal effect). In a few lines:
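Cytotoxicity counter screen run in the FXR-bla reporter wells: HEK 293T cells exposed to compound with 50 uM (final) chenodeoxycholic acid for 16 h, 37 C, then viability measured by CellTiter-Glo luminescence after 30 min, room temperature.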

Assay [5] deals with Vitamin D3 receptor (Homo sapiens) (UniProt P11473). Put plainly: qHTS assay to identify small molecule agonists of the vitamin D receptor (VDR) signaling pathway (AID 743222; calls by dose curve). In a few lines:
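VDR-bla cells, 2,000/well; 4 h preincubation 37C; cpd (DMSO) 16 h; LiveBLAzer B/G substrate 2 h RT; fluorescence intensity read.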

Assay [6] is described as follows: qHTS assay to identify small molecule agonists of the vitamin D receptor (VDR) signaling pathway - cell viability counter screen (AID 743224). Further: nearly all actives have a fitted effect of over 50% in size. Further: potency means the concentration at half of the fitted maximal effect. In a few lines:
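Luminescence from CellTiter-Glo, read after 30 min at room temperature, reports viability of VDR-bla cells treated with compounds for 16 h at 37C in the wells used for the beta-lactamase FRET read.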

Assay [7] in a line: qHTS assay to identify small molecule agonists of the endoplasmic reticulum stress response signaling pathway - cell viability counter screen (AID 1159517; calls by dose curve; further: nearly all actives have a fitted effect of over 50% in size; further: potency means the concentration at half of the fitted maximal effect). The method, boiled down:
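Luminescence readout: CellTiter-Glo, 30 min RT, same wells as the ESRE-bla reporter read. HeLa ESRE-bla, 1,500 cells/well, o/n 37 C; cpd 5 hr 37 C/5% CO2.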

A short description of assay [8]: qHTS assay to identify small molecule agonists of the AP-1 signaling pathway - cell viability counter screen (AID 1159525; calls by dose curve; further: nearly all actives have a fitted effect of over 55% in size; further: potency means the concentration at half of the fitted maximal effect). The method, boiled down: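 ME-180 AP-1-bla, 2500 cells/well, Opti-MEM + 0.5% dialyzed FBS; overnight 37 °C; cpd 15-pt titration, 5 h 37 °C; CellTiter-Glo 30 min RT; luminescence read; normalised to TOAB and DMSO controls.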
A short description of assay [9]: qHTS assay to identify small molecule agonists of the RXR signaling pathway - cell viability counter screen (AID 1159529). Further: nearly all actives have a fitted effect of over 50% in size. Further: potency means the concentration at half of the fitted maximal effect. The method, boiled down: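 CellTiter-Glo luminescence gave viability in the wells also read for beta-lactamase. Cells (RXR-alpha-UAS-bla HEK 293T, 2% charcoal-stripped FBS medium) had 5 hr plating, then 16 hr compound exposure at 37 C; tetraoctyl ammonium bromide served as positive control.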

A short description of assay [10]: qHTS assay to identify small molecule agonists of the peroxisome proliferator-activated receptor delta (PPARd) signaling pathway - cell viability counter screen (AID 743211). Further: nearly all actives have a fitted effect of over 55% in size. Further: potency means the concentration at half of the fitted maximal effect. In a few lines: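 Viability was measured as CellTiter-Glo luminescence (30 min, room temperature) in the same wells as the beta-lactamase readout. GeneBLAzer PPARd UAS-bla HEK293H cells received compound after 5 h plating and were incubated 17 h at 37 C.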

Assay [11] can be described thus: qHTS assay to identify small molecule antagonists of the peroxisome proliferator-activated receptor delta (PPARd) signaling pathway - cell viability counter screen (AID 743213). Further: nearly all actives have a fitted effect of over 50% in size. Further: potency means the concentration at half of the fitted maximal effect. In a few lines: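 HEK293H cells with the PPARd UAS-bla reporter, co-treated 17 h at 37 C with compounds and L165041 (300 nM final), were lysed with CellTiter-Glo. Luminescence indicated viable cell content.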

Assay [12] addresses Vitamin D3 receptor (Homo sapiens) (UniProt P11473). The assay is described as follows: qHTS assay to identify small molecule antagonists of the vitamin D receptor (VDR) signaling pathway (AID 743223; active means well fitted inhibition curve with a large enough effect in the signal ratio in the repeat runs, not every such curve was filed as active; the % refers to the signal ratio). In a few lines: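 Antagonist mode: compound added to VDR-bla cells alongside agonist 1alpha,25-dihydroxyvitamin D3 (3 nM final), incubation 16 h at 37C. Read-out is LiveBLAzer FRET fluorescence, 2 h at room temperature.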

A short description of assay [13]: qHTS assay to identify small molecule antagonists of the vitamin D receptor (VDR) signaling pathway - cell viability counter screen (AID 743225). Further: nearly all actives have a fitted effect of over 50% in size. In a few lines: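 Cytotoxicity counter screen read by CellTiter-Glo luminescence (30 min, room temperature) in the same wells as the VDR-bla antagonist readout. HEK 293T VDR-UAS-bla cells had 16 h at 37C with compound and 3 nM (final) 1-alpha,25-dihydroxyvitamin D3, then 2 h with FRET substrate.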

The target of assay [14] is Nuclear receptor ROR-gamma (Homo sapiens) (UniProt P51449). Put plainly: qHTS assay to identify small molecule antagonists of the retinoid-related orphan receptor gamma (ROR-gamma) signaling pathway (AID 1159521; further: nearly all actives have a fitted effect of over 50% in size; further: potency means the concentration at half of the fitted maximal effect). The method, boiled down:
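Antagonist read-out: drop in luminescence (ONE-Glo) from an RORE-LUC reporter in CHO cells with doxycycline-inducible ROR-gamma; 2 hr compound pretreatment, 1 uM doxycycline, 16 hr incubation at 37 C.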

The nature of assay [15]: qHTS assay to identify small molecule agonists of the AP-1 signaling pathway (AID 1159526; calls by dose curve).
The target of assay [16] is Bile acid receptor (Homo sapiens) (UniProt Q96RI1). Put plainly: qHTS assay to identify small molecule antagonists of the farnesoid-X-receptor (FXR) signaling pathway (AID 743217; active means well fitted inhibition curve with a large enough effect in the signal ratio in the repeat runs, not every such curve was filed as active; the % refers to the signal ratio; further: potency means the concentration at half of the fitted maximal effect). The method, boiled down:
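HEK 293T FXR-UAS-bla, 5000 cells/well; compound + CDCA 50 uM final; 16 h, 37 °C; B/G FRET substrate 2 h RT; fluorescence.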

Assay [17] shares this target. The assay is described as follows: qHTS assay to identify small molecule agonists of the farnesoid-X-receptor (FXR) signaling pathway (AID 743220; active means well fitted activation curve with a large enough effect in the signal ratio in the repeat runs, not every such curve was filed as active; the % refers to the signal ratio; further: potency means the concentration at half of the fitted maximal effect). The method, boiled down: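 Beta-lactamase reporter under UAS control in GeneBLAzer FXR HEK 293T cells (5000/well) measured with LiveBLAzer FRET substrate after 2 h at room temperature. Compound exposure lasted 16 h at 37C.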

For assay [18], the target named is Retinoic acid receptor RXR-alpha (Homo sapiens) (UniProt P19793). The assay is described as follows: qHTS assay to identify small molecule agonists of the RXR signaling pathway (AID 1159527; calls by dose curve; further: nearly all actives have a fitted effect of over 35% in size). The method, boiled down: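 Agonist-mode beta-lactamase reporter assay: HEK 293T RXR-alpha-UAS-bla cells treated 16 hr at 37 C with compounds, 9-cis retinoic acid as positive control. LiveBLAzer FRET substrate, 405 nm excitation, 460/530 nm emission.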
Retinoic acid receptor RXR-alpha (Homo sapiens), sequence (P19793 whole entry, looked up): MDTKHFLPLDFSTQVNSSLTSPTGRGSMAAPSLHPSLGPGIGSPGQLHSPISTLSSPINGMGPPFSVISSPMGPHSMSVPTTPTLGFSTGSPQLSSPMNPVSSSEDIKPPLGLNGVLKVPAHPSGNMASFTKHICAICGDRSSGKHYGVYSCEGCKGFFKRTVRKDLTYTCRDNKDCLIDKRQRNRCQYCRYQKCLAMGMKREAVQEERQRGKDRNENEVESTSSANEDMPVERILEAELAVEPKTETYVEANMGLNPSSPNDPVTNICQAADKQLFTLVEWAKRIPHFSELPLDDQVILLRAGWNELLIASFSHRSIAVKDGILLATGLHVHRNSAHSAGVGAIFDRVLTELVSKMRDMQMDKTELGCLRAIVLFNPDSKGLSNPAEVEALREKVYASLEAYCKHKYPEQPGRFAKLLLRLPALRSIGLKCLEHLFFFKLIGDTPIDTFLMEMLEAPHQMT

Vitamin D3 receptor (Homo sapiens), sequence (P11473 whole entry, looked up): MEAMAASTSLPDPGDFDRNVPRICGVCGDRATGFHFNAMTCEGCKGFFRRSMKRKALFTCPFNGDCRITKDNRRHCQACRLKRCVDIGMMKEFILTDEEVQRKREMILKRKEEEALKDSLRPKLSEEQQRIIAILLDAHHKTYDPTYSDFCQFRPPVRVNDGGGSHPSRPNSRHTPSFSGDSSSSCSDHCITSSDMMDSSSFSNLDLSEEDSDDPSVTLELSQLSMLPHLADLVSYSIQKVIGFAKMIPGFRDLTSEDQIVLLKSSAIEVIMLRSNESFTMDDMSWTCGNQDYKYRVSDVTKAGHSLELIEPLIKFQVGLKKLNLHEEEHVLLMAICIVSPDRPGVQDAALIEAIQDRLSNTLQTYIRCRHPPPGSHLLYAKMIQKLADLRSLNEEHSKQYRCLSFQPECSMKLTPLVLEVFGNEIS
Bile acid receptor (Homo sapiens), sequence (Q96RI1 whole entry, looked up): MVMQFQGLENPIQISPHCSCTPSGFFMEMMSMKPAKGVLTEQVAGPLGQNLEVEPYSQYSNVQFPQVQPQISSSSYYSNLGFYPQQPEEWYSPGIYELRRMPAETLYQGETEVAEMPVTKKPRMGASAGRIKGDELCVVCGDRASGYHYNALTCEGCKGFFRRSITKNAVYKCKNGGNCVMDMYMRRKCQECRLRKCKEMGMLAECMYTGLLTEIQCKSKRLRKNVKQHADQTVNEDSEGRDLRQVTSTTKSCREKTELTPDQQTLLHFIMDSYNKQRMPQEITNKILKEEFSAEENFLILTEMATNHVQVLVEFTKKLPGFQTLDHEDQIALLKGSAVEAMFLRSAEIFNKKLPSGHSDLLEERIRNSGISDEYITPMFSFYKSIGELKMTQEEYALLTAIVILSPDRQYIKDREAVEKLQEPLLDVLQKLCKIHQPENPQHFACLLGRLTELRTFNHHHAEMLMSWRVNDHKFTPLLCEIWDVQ
Peroxisome proliferator-activated receptor delta (Homo sapiens), sequence (Q03181 whole entry, looked up): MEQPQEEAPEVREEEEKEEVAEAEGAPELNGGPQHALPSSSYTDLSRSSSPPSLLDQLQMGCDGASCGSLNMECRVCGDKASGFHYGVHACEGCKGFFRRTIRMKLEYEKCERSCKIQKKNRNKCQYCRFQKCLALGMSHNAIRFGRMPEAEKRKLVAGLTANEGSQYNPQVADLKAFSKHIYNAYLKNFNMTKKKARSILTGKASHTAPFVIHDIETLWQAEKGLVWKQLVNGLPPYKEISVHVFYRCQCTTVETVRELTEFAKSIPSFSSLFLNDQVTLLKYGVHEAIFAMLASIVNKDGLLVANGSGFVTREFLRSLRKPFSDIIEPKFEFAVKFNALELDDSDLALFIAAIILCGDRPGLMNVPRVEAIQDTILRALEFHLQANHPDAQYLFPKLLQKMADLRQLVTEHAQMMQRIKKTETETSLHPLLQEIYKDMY

`CCCCCCC(C)OC(=O)COc1nc(F)c(Cl)c(N)c1Cl` (stereo not drawn): the result in [1] was inactive. Further, the Potency result in assay [2], in [3], in assay [4] and in assay [5] was “inactive” throughout. For the same compound, the Potency was 43.6 µM (active) in [6], 54.9 µM (active) in [7], 49 µM (active) in [8] and 34.7 µM (active) in assay [9].
As to `CC(COC(=O)c1ccccc1)OC(=O)c1ccccc1` (stereo not drawn), the Potency entry in [10], in [11], in [4], in assay [12], in [13] and in [7] was “inactive” in each case. Further, the Potency entry in assay [14], in assay [8], in [15] and in assay [9] was “inactive” each time.
For `Clc1ccc(C(Cn2ccnc2)OCc2c(Cl)cccc2Cl)c(Cl)c1` (stereo not drawn), the Potency in [10] was 26.6 µM (active); in assay [16], 21.1 µM (active); in [3], 21.1 µM (active); in assay [17], 10.6 µM (active); in [4], 26.6 µM (active); in assay [6], 33.5 µM (active). In addition, the Potency in assay [14] was 13.3 µM (active); in [9], 26.8 µM (active). Also, the Potency entry in assay [5], in [13] and in assay [7] was “inactive” in each case.
For `COc1cc(C(=O)NS(=O)(=O)c2ccccc2C)ccc1Cc1cn(C)c2ccc(NC(=O)OC3CCCC3)cc12`, the Potency result in [11], in assay [4], in assay [12], in assay [6], in [13] and in assay [7] was “inactive” each time. Moreover, the Potency entry in [14] and in assay [9] was “inactive” in each case.
For `CCCCCCCCCC(=O)N(C)C`, the Potency result in assay [10], in assay [11], in [16], in assay [3], in [17] and in assay [4] was “inactive” each time. Further, the Potency entry in assay [5], in assay [12], in assay [6], in assay [13], in [7] and in [14] was “inactive” in each case. The Potency entry in assay [8], in assay [15] and in assay [9] was “inactive” in each case.
Consider `Cc1occc1SSc1ccoc1C`, for which the compound was classed as inactive in assay [1]. Further, the Potency result in assay [11], in assay [16], in assay [3], in [4], in assay [12] and in assay [7] was “inactive” each time. Moreover, the Potency result in assay [14], in [8] and in [9] was “inactive” throughout.
Regarding `C=CCCCCCCC=C`, the Potency result in [12], in [8] and in assay [15] was “inactive” each time. Besides, the Potency in [6] was 49.1 µM (active); in assay [7] it was 55.1 µM (active).
With `CCCCCCCCCCOCC(O)CN` (stereo not drawn), the Potency is 29.8 µM (active) in [11], 33.5 µM (active) in assay [3], 21.3 µM (active) in assay [7] and 26.6 µM (active) in assay [14]. In assay [15], the Potency result is “inactive”.
On to `COc1ccc(-n2nc(CCC(=O)N(C)O)cc2-c2ccc(Cl)cc2)cc1`, for which the compound was called inactive in assay [1]. The Potency entry in assay [4], in assay [7] and in assay [8] was “inactive” in each case.
Consider `Cc1cc(Nc2ccc(O)cc2)ccc1N`, for which the Potency entry in [10], in [11], in assay [2], in [17], in assay [4] and in [12] was “inactive” in each case. In addition, the Potency entry in assay [6], in assay [13], in assay [7], in assay [8] and in assay [18] was “inactive” in each case. The outcome in assay [1] was inactive.
For `C[n+]1c2cc(N)ccc2cc2ccc(N)cc21` (tested in a mixture with another compound), the Potency in assay [3] was 15 µM (active). Moreover, the Potency entry in [4], in assay [7] and in assay [8] was “inactive” each time.
